Consider three compounds from PubChem BioAssay.

SMILES strings stand for the structures. Values joined by “and” are separate entries in the source; they are usually repeats but may differ in a detail not shown here. Identical values can stand only once. Active and inactive are the calls of the source. Unless noted, no rule for the calls is given here.

Usually inhibition stands for the relative decrease from the control value, in per cent. The term viability denotes a read-out of living cells in per cent, often relative to untreated cells.

Assay [1] in a line: signal quenchers or enhancers, Cy5 substrate/SSB – biochemical, NIH Clinical Collection, E. coli SSB, artefact control for HCV NS3 helicase inhibitor project (AID 743268). The note with it: Cy5-oligo bound E. coli SSB, fluorescence interference.
Assay [2] concerns Hepatitis C virus NS3 helicase. Description: blockers of NS3h binding to DNA – biochemical, fluorescence polarization, NIH Clinical Collection, primary screen (AID 743270). The note with it: NS3 helicase binding to Cy5-dT15 DNA, stronger effect = higher value, concentration not given here. (Fluorescence polarisation rises when a labelled molecule tumbles more slowly, as on binding a larger partner.)

For assay [3], the target named is Single-stranded DNA-binding protein (Escherichia coli (strain K12)) (UniProt P0AGE0). Description: SSB-ssDNA binding inhibitors – biochemical, fluorescence polarization, NIH Clinical Collection, counter-screen for HCV NS3 helicase inhibitor project (AID 743271; in the data active = inhibition above about 28%). The note with it: E. coli SSB-DNA binding, stronger effect = higher value, concentration not given here.
Assay [4] can be described thus: compounds distorting NS3 helicase fluorescence signal – biochemical, NIH Clinical Collection, artefact control for HCV NS3 helicase inhibitor project (AID 743272).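 Also: HCV NS3 helicase with a Cy5 labelled single stranded DNA probe.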 The note with it: fluorescence interference counterscreen, HCV NS3 helicase assay; stronger effect = lower value. For orientation: A counterscreen serves to expose hits that act by an unwanted route or on another target.

The nature of assay [5]: Wnt pathway potentiators raising nuclear beta-catenin – imaging, WNT3A-conditioned medium, mouse C2C12, NPC library, primary screen (AID 1117326; in the data active = nuclear beta-catenin stimulation mostly above about 4.2%, no sharp cut-off; inactive = mostly below about 10%). The note with it: stronger effect = higher value.
Assay [6] in a line: stimulators of insulin release from INS-1E, primary screen, cell-based, 5 mM glucose, NPC library (AID 1117329;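 active = compound raises insulin release from rat beta cells at 5 mM glucose, no numeric limit stated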). The note with it: rat INS-1E insulin secretion, at 10 µM, stronger effect = higher value.
Assay [7] can be described thus: growth inhibition of GSK3B-pretreated HCT116 cells – cell-based, CellTiter-Glo, 0.2 to 20 µM (AID 1117336;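 active = compounds lowering colon cancer cell viability after pretreatment blocking the GSK3B kinase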). The settings on record: HCT116 viability after GSK3B inhibitor, at 20 µM, stronger effect = higher value.
Assay [8] in a line: inhibition of endothelial tube formation, primary screen, imaging, VEGF stimulated, CD31 staining, tube area, NPC library (AID 1117340;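 active = compound that reduces growth-factor-driven endothelial tube area in a mixed cell culture, no cutoff stated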). The settings on record: VEGF-stimulated ADSC/ECFC co-culture, at 10 µM, stronger effect = higher value.
The nature of assay [9]: GLP1 release stimulators, primary, NCI-H716, NPC library (AID 1117341;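 active = compound raises GLP1 secretion from the human gut endocrine cells, with no numeric limit stated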). The note with it: NCI-H716 cells, at 10 µM, stronger effect = higher value.
Assay [10] in a line: HCT116 colon cancer cell growth inhibition, primary screen, CellTiter-Glo luminescence, NPC library (AID 1117342;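 active = compounds that lower survival of HCT116 colon cancer cells in the luminescence readout, no numeric limit stated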). The settings on record: at 20 µM (top of the series). (In general: Cellular ATP, detected with luciferase, serves as a proxy for viable cell number.)
The nature of assay [11]: reduced SW480 viability measured with CellTiter-Glo, NPC library, primary (AID 1117343;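 active = compounds that lower viability of the colon cancer cells in the luminescence readout, with no numeric limit stated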). The note with it: CellTiter-Glo luminescence; at 20 µM (top of the series).
A short description of assay [12]: NPC library primary testing for decreased DLD-1 cell viability via CellTiter-Glo (AID 1117346;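 active = compounds that lower survival of DLD-1 colon cancer cells in the luminescence readout, no cutoff given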). The settings on record: DLD-1 viability, CellTiter-Glo luminescence; at 20 µM (top of the series).
The target in assay [13] is 6-phosphogluconate dehydrogenase, decarboxylating (Homo sapiens) (UniProt P52209). In words: inhibition of human phosphogluconate dehydrogenase – biochemical, recombinant enzyme, NADPH absorbance, primary screen (AID 1159550;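 active = at least 20% inhibition of 6-phosphogluconate dehydrogenase activity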). The note with it: recombinant 6PGD, NADPH absorbance 341 nm; at 10 µM; stronger effect = higher value.
6-phosphogluconate dehydrogenase, decarboxylating (Homo sapiens), sequence (P52209 whole entry, looked up): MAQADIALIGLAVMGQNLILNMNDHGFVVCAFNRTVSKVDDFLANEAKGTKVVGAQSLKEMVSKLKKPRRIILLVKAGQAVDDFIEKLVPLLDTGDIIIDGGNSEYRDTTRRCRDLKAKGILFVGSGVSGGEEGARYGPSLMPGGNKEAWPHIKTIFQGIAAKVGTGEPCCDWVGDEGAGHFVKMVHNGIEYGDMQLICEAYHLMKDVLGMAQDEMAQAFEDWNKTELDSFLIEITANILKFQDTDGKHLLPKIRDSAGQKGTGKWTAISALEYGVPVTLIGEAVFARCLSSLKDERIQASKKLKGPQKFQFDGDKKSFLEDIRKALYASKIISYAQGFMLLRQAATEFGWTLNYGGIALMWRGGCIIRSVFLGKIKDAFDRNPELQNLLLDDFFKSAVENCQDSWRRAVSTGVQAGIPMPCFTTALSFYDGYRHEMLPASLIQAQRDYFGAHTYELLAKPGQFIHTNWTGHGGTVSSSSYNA
A short description of assay [14]: EMT-state selective cytotoxicity in co-culture – imaging, PC-3E GFP, TEM4-18 mCherry, primary screen (AID 1345086;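 active = compounds killing one labelled cell type while sparing the other, by normalised counts and ratio limits, not self-fluorescent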;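 also: cells exposed to compound for 72 h before imaging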;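 as to red/green cell ratio (normalised): normalised mesenchymal count divided by normalised epithelial count so high means epithelial killing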). The settings on record: PC-3E GFP / TEM4-18 mCherry co-culture, imaging cell counts, at 1 µM.
Assay [15] in a line: MELAS cybrid and Rieske KO viability enhancers – cell-based, MELAS cybrids, Rieske KO mouse fibroblasts, CellTiter-Glo, primary screen (AID 1508586;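 active = mean z-score across replicates of 1.96 or higher in either the MELAS or the Rieske mutant cell line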;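 also: z relative to plate mean and SD of compound and empty wells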). The settings on record: low glucose.
In assay [16] the target is NAD(+) hydrolase SARM1 (Homo sapiens) (UniProt Q6SZW1). Description: blocking NAD cleavage by SARM1 SAM-TIR – cell lysate, NAD-Glo luminescence (AID 1508614;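 active = compound whose remaining NAD level is above about 45 nM, limit read from the data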;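 also: higher remaining NAD means stronger inhibition of SARM1 NADase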). The note with it: SAM-TIR HEK293T lysate NADase, at 1 µM, stronger effect = higher value.
NAD(+) hydrolase SARM1 (Homo sapiens), sequence (Q6SZW1 whole entry, looked up, the tested form may be a part): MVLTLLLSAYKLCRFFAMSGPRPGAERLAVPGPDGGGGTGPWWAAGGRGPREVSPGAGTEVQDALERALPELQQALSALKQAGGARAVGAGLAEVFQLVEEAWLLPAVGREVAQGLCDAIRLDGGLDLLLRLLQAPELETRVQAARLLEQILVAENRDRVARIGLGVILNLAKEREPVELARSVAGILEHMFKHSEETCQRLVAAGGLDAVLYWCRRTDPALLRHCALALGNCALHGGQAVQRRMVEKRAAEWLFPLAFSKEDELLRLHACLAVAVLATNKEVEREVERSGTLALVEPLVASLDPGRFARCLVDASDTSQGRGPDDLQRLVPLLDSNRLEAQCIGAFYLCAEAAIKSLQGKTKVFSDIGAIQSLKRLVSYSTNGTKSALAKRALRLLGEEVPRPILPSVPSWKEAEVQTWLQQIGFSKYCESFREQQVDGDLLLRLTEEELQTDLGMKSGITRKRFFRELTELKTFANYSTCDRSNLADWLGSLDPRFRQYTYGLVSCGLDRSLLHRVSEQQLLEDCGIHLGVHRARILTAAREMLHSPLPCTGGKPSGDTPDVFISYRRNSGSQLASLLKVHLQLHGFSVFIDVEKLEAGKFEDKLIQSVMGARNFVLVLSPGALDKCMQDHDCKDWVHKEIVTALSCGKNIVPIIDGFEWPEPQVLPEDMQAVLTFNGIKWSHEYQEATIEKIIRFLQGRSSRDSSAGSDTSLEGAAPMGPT
Assay [17] concerns the target Mitogen-activated protein kinase 7 (Homo sapiens) (UniProt Q13164). In words: Gal4-ERK5 driven luciferase induction – cell-based, HTS, primary screen (AID 1508626;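 active = luciferase signal above three times the same-plate solvent-only control wells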;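 also: luciferase driven by Gal4-ERK5 fusion binding five Gal4 sites before minimal TATA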). The note with it: HeLa Gal4-ERK5 transactivation, 18 h, at 5 µM, stronger effect = higher value.
The subject of assay [18] is F380Y. In words: BK channel mutant inhibitors and activators – cell-based, U2OS BacMam, thallium flux, beta subunits, selectivity assay, profiling panel (AID 1259406;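 active = thallium flux through the channel raised or lowered by more than 3 SD from vehicle-only wells, actives on both sides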;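 also: initial slope of Thallos dye fluorescence rise after thallium is added; log ratio against the mean of 0.3% DMSO vehicle wells on the same plate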). The settings on record: U2OS BacMam BK variants, at 30 µM.
Assay [19] in a line: P. berghei load reduction in hepatocytes – cell-based, HepG2, luciferase luminescence, HepG2 viability, primary screen (AID 624349; in the data active = parasite load remaining mostly below about 12%, no sharp cut-off; inactive = mostly above about 10%;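 also: 100% = mean of DMSO negative control wells on the same plate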). The note with it: P. berghei liver stage in HepG2, luciferase luminescence, concentration not given here; parasite load remaining: stronger effect = lower value; viability: measured here: HepG2 viability without parasites.
Assay [20] can be described thus: viability loss with induced miR-34 in A549 – imaging, A549 dox-inducible miR-34, nuclei and caspase counts, primary screen (AID 1347080;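 active = compounds whose cell count with miR-34 switched on is under 0.7 times the count with it off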). The note with it: A549 miR-34 inducible, Hoechst nuclei count, 48 h.
[21] abbreviates: MELAS cybrid survival, CellTiter-Glo 48 h, stronger effect = higher value.
[22] abbreviates: Rieske KO mouse fibroblast survival, CellTiter-Glo 72 h.
Setting [23] is: stronger effect = lower value, cell number ratio, induced over uninduced.
The mark [24] stands for this setting: measured here: relative caspase fold change +Dox/-Dox.
[25] abbreviates: measured here: total cells with miR-34 induction, stronger effect = lower value.
Setting [26] is: measured here: total cells without miR-34 induction.

Mitogen-activated protein kinase 7 (Homo sapiens), sequence (Q13164 whole entry, looked up, the tested form may be a part): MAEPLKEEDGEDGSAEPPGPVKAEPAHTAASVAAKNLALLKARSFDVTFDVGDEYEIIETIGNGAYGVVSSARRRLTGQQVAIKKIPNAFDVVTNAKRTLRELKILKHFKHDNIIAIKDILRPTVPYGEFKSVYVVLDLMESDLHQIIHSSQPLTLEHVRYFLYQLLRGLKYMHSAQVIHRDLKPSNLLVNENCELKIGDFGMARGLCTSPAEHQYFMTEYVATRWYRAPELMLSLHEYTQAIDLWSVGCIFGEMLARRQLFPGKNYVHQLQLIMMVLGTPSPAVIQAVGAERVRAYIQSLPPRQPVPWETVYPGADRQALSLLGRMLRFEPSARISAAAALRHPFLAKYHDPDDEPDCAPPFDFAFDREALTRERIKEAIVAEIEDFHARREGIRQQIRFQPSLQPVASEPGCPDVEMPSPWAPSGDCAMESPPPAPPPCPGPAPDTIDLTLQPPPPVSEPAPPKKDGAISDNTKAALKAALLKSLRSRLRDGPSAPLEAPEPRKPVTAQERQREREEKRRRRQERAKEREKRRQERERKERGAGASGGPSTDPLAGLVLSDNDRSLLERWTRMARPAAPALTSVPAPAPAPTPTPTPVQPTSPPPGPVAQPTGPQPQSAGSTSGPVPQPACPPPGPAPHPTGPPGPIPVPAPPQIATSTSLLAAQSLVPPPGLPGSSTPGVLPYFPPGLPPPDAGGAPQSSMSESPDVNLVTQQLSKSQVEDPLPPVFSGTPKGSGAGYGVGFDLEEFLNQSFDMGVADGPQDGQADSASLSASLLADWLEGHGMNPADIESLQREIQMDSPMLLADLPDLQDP

In the case of `COc1ccc2cc(CCC(C)=O)ccc2c1`, the fluorescence ratio in [1] was 0.1 (active); in [4], 0.99 (inactive). In addition, the inhibition in assay [2] was -1.36% (inactive); in [3], 1.05% (inactive); in assay [13] it was -24.5% (inactive). The nuclear beta-catenin stimulation in assay [5] (at 10 µM) is 5.3% (inactive); in [5] (stimulation, at 2 µM), 3.7%. Besides, the insulin secretion stimulation in assay [6] is 1.5% (inactive). The viability decrease in assay [7] is -7.2% (inactive). In addition, the tube area decrease in assay [8] is -5.2% (inactive). The GLP1 secretion stimulation in assay [9] was 0.4% (inactive). For the same compound, in [10], the inhibition of viability is -6.2% (inactive). Further, the values for the viability decrease (inhibition) in [11] and in [12] were 4.5% (inactive) and -3.8% (active), respectively. For the same compound, the red/green cell ratio (normalised) in [14] (actives lie on both sides, counts scaled to control wells, 1 = unselective) was 1.14 (inactive). Also, the normalised cell number in assay [14] (measured here: epithelial PC-3E GFP cell survival) was 1.12; in [14] (measured here: mesenchymal TEM4-18 mCherry cell survival), 1.27. Besides, the z-score in [15] (setting [21]) is -0.0447 (inactive) and 0.0297 (inactive) and 0.548 (inactive); in assay [15] (setting [22]), -0.132 and -0.0567 and -0.121. The remaining NAD in assay [16] was 10 nM (inactive). In addition, the luciferase signal in assay [17] is 92 AU (inactive). Also, in [18], the log fold change Tl+ flux was -0.158 (active).

On to `CC(=O)[C@H]1CC[C@H]2[C@@H]3C[C@H](C)C4=CC(=O)CC[C@]4(C)[C@H]3[C@@H](O)C[C@]12C`, for which the parasite load remaining in assay [19] is 57.6% (inactive) and 67.9% (inactive). Besides, the viability in assay [19] is 84.9% and 91.5%. Moreover, the fluorescence ratio was 0.93 (inactive) in [1] and 0.99 (inactive) in assay [4]. The inhibition in assay [2] is -0.45% (inactive); in [3] it was 0.29% (inactive); in assay [13], -11.2% (inactive). Moreover, the nuclear beta-catenin stimulation in assay [5] (at 10 µM) is 0.3% (inactive); in [5] (stimulation, at 2 µM), -0.3%. In addition, in [6], the insulin secretion stimulation was 0% (inactive). Moreover, the viability decrease in assay [7] is -48.8% (inactive). For the same compound, the tube area decrease in assay [8] is 13.8% (inactive). Also, the GLP1 secretion stimulation in assay [9] is 0.4% (inactive). Besides, the inhibition of viability in [10] is 14.4% (inactive). Moreover, the viability decrease (inhibition) in assay [11] was 11.1% (inactive); in [12], -5.4% (inactive). In addition, the fold change in assay [20] (setting [23]) was 0.951 (inactive) and 0.798 (inactive); in assay [20] (setting [24]) it was 1.06 and 1.54. Also, the cell count is 6580 and 6920 in [20] (setting [25]); 6920 and 8680 in assay [20] (setting [26]). Besides, the z-score in assay [15] (setting [21]) was 0.756 (inactive); in assay [15] (setting [22]), 1.33. In addition, in [16], the remaining NAD is 10 nM (inactive). In addition, in assay [17], the luciferase signal is 84 AU (inactive). In addition, the log fold change Tl+ flux in [18] is -0.0207 (inactive).

On to `C[C@]12C=CC(=O)C=C1CC[C@@H]1[C@@H]2C(=O)C[C@@]2(C)[C@H]1CC[C@]2(O)C(=O)CO`, for which the fluorescence ratio in assay [1] was 0.107 (active); in assay [4] it was 0.95 (inactive). Further, the inhibition is -0.45% (inactive) in assay [2], -1.24% (inactive) in assay [3] and -6.11% (inactive) in [13]. In addition, the nuclear beta-catenin stimulation in [5] (at 10 µM) is 0.6% (inactive); in assay [5] (stimulation, at 2 µM) it was 0.8%. Also, the insulin secretion stimulation in assay [6] is -2.5% (inactive). Also, in assay [7], the viability decrease is -21.3% (inactive). Also, the tube area decrease in [8] was -13.7% (inactive). The GLP1 secretion stimulation in assay [9] was 0.9% (inactive). The inhibition of viability in assay [10] was -8.2% (inactive). Further, the viability decrease (inhibition) in [11] is -6.4% (inactive); in assay [12] it was -11.6% (inactive). Besides, the fold change in assay [20] (setting [23]) was 0.98 (inactive) and 0.843 (inactive) and 0.886 (inactive); in [20] (setting [24]), 1.65 and 0.777 and 1.15. Also, the cell count in assay [20] (setting [25]) is 10300 and 7950 and 9680; in assay [20] (setting [26]), 10500 and 9420 and 10900. The z-score in assay [15] (setting [21]) is 0.134 (inactive) and 0.541 (inactive); in assay [15] (setting [22]), -0.259 and 0.148. Also, the remaining NAD in [16] is 10 nM (inactive). In [17], the luciferase signal was 28 AU (inactive). Besides, the log fold change Tl+ flux in assay [18] was 0.00715 (inactive).
